Screening data deposited in PubChem by several laboratories.
In the library only some 1.3% were active in any assay of this set; here they are far more common.
PREPL inh: inhibits the human prolyl oligopeptidase-like enzyme; Q4J6C6; recombinant PREPL, fluorescence polarization activity-based probe; inhibition, % at 5.96 µM; 0.68% of 320,000 active; AID 2751; in the data active = inhibition above about 43%;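 note: 0% = enzyme with DMSO and 100% = wells lacking enzyme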
FID counter: displaces DNA intercalator in HCV helicase counter-screen. DNA fluorescent intercalator displacement, fluorescence. inhibition, % at 7.9 µM. 0.17% of 290,000 active; in the data active = inhibition above about 37%;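 note: 0% = vehicle and 100% = reference compound; higher means more ethidium bromide displaced from hairpin DNA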
MIN6 prolif: MIN6 beta-cell proliferation induction; MIN6 cells proliferation, ATPlite luminescence, 48 h; cells starved in 0.2% serum; 100% = growth in 10% serum; proliferation, % at 10 µM; 0.29% of 330,000 active;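 active = compounds whose signal lies at least 3.5 SD above the mean of all wells on their plate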;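 note: 0% = DMSO-treated cells in low-serum medium and 100% = 10% serum control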
UBC13 polyUb: human UBC13 polyubiquitination inhibition. UBC13 polyubiquitin chain formation, TR-FRET. inhibition, % at 20 µM. 0.47% of 330,000 active; in the data active = inhibition above about 45%, passing the limit was not always enough
RAD54 branch: blocks human RAD54 Holliday junction branch migration; Q92698; FAM/BHQ fluorescence; inhibition, % at 10.4 µM; 0.14% of 360,000 active;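 active = mean normalized replicate activity at least 40 and at least half of replicates scoring 40 or more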;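 note: 0% = median of neutral control wells and 100% = median of positive control wells; inhibitors cause a drop in the FAM fluorescence signal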
Target sequence (Q92698 whole entry, looked up): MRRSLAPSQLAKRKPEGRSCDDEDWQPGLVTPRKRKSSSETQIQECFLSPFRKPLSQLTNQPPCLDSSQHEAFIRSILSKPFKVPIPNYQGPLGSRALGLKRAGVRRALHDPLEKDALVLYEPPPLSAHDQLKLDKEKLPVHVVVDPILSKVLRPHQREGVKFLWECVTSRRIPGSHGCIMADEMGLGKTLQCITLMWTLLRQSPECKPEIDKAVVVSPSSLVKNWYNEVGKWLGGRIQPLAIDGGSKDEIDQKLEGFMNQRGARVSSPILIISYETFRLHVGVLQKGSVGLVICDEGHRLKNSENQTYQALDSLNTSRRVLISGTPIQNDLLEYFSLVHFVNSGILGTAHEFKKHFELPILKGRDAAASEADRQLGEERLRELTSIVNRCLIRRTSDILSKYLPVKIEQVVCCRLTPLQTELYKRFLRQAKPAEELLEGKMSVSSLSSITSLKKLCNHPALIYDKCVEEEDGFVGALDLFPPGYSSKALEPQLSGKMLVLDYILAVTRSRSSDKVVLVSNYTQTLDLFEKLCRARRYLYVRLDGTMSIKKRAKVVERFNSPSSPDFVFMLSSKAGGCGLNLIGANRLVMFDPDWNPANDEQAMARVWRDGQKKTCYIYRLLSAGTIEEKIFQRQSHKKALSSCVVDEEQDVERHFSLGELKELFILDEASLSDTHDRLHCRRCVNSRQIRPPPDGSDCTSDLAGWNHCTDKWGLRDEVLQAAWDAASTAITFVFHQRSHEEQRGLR
RAD52 anneal inh: inhibitors of human RAD52 DNA annealing; recombinant RAD52 DNA annealing, FRET fluorescence; inhibition, % at 18.7 µM; 0.46% of 360,000 active; AID 651710;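 active = every replicate showing at least 50% inhibition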
RAD52 DNA ctr: DNA binding artifact in RAD52 counter-screen; shares compounds with RAD52 anneal inh; Salmon sperm DNA/acridine orange FP displacement; AC50, µM; 8% of 1,000 active; AID 652128;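 active = fitted half-maximal concentration for signal loss at or below twice the highest dose tested, in every separate run, actives reach about 64 µM in these data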
The depositor's hits bear a star; i = inactive; ? = inconclusive; / = not tested or not shown; ! = not confirmed by another sample.

SMILES	PREPL inh	FID counter	MIN6 prolif	UBC13 polyUb	RAD54 branch	RAD52 anneal inh	RAD52 DNA ctr
COc1ccc2c3c(n(C)c2c1)[C@H](CO)N(C(=O)C1CC1)CC31CCN(C(=O)c2ccncc2)CC1	/	/	/	/	/	8	/
COc1cc(COCC(O)CN2CCN(CCN3C(=O)c4cccc5cccc(c45)C3=O)CC2)cc(OC)c1OC (stereo not given)	-1	7	3	26	/	85*	i
OCCN1CCN(c2cc(-c3ccc4ccccc4c3)nc3ccnn23)CC1	/	/	/	/	13	32	/
CCOC(=O)c1c(C)n(CC(O)CN(C)C)c2cc(Br)c(OC)cc12 (stereo not given)	12	15	-4	4	/	85*	i
Cc1ccc2nc(N=C(N)N)nc(C)c2c1	0	8	-2	-9	?	51*	i
C[C@H](CO)N1C[C@H](C)[C@H](CN(C)S(=O)(=O)c2ccc(C#N)cc2)Oc2ncc(C#Cc3ccc(C(F)(F)F)cc3)cc2C1=O	/	/	/	/	/	-23	/
COc1cccc(OCC(O)CN2CCN(C)CC2)c1 (stereo not given)	10	1	-3	0	-2	-6	/
CCOc1cc(C(=O)N2CCC(CC3CC(c4ccc(Cl)cc4)=NO3)(C(=O)NCC3CCCCC3)CC2)cc(OCC)c1OCC (stereo not given)	8	-43	-6	-22	3	-3	/
Cc1nc(N=C(N)N)nc2ccccc12	10	3	-3	-10	/	61*	i
CCN(CC)CCCN(Cc1cc2cc3c(cc2[nH]c1=O)OCO3)C(=S)NCCCN(C)C	19	24	-1	6	15	90*	i
Cc1cc(N2CCCC2)nc2ccc(NC(=S)NCCCOC(C)C)cc12	14	17	-1	-20	/	58*	i
CCCNC1=CC(=O)CC(C)(C)C1	-2	-8	-4	-5	/	98*	i
CCN(CC)CCNC(=S)Nc1ccc2nc(N3CCCC3)cc(C)c2c1	26	49*	-6	-12	/	76*	i
CN(C)CCCN(C(=O)c1ccc(S(=O)(=O)N2CCc3ccccc3C2)cc1)c1nc2c(F)cccc2s1	-13	16	-8	29	8	-6	/
CCn1c(SCC(N)=O)nc2sc3c(c2c1=O)CCN(C)C3	25	3	-3	8	31	56*	i
CN1c2ccc(-c3cccc(C#N)c3)cc2[C@H]2[C@H](CCN2C(=O)C2CCC2)[C@H]1CO	/	/	/	/	-2	/	/
COc1ccc(N2CCc3c(C)nc4c(OC)cccc4c32)cc1	32	4	-4	0	/	52*	i
CCC(C)[C@H]1CN=C(N)N1CCCc1cc(OC)c(OC)c(OC)c1 (stereo not given in full)	10	/	-1	42	4	-19	/
Cc1cc(N/N=C/c2ccccc2O)c2ccccc2n1	27	23	-5	4	104*	102*	i
C[C@H]1c2cccc(O)c2C(O)=C2C(=O)[C@]3(O)C(O)=C(C(N)=O)C(=O)[C@@H](N(C)C)C3[C@@H](O)C21 (stereo not given in full)	2	/	-3	17	12	11	/
O=C1Nc2cc(C(=O)NCCN3CCCCCC3)ccc2S/C1=C/c1ccccc1F	/	/	/	/	-7	-28	/
CCS(=O)(=O)N1CCC(C(=O)NCc2ccco2)CC1	0	1	2	3	-12	/	/
C1CCC(c2nn3c(-c4n[nH]c5c4CCC5)nnc3s2)CC1	0	-21	-1	-5	/	/	/
O=C(C[C@@H]1CC[C@H]2[C@@H](COC[C@@H](O)CN2S(=O)(=O)c2ccc(Cl)cc2)O1)N[C@@H]1CCN(Cc2ccccc2)C1	/	/	/	/	2	24	/
Cc1ccc(F)cc1-c1cc2nc(NCCCN(C)C)n(C)c(=O)c2s1	/	/	/	/	33	56*	i
SMILES	PREPL inh	FID counter	MIN6 prolif	UBC13 polyUb	RAD54 branch	RAD52 anneal inh	RAD52 DNA ctr
CCN(CC)CCCN(C(=O)c1ccco1)c1nc(-c2ccc(C)cc2)cs1	-46	21	-7	9	25	52*	i
Cc1ccc2oc(Nc3nc(-c4ccccc4)cc(=O)[nH]3)nc2c1	/	-4	-5	5	/	-15	/
O=C(C1CCCN(S(=O)(=O)c2cccc3nonc23)C1)N1CCN(c2cccc(Cl)c2)CC1 (stereo not given)	32	-3	-4	-2	-2	/	/
OCC1(CCOc2ccccc2)CCN(Cc2ccccc2C(F)(F)F)CC1	-5	5	-4	-11	-2	-13	/
CCCNC(=O)N1[C@@H]2c3cccc(=O)n3C[C@H]1[C@H](CO)[C@H]2C(=O)N1CCC(Cc2ccccc2)CC1	/	/	/	/	-3	-13	/
C[C@@H]1CN([C@H](C)CO)C(=O)Cc2cc(NC(=O)C3CC3)ccc2O[C@H]1CN(C)CC1CC1	/	/	/	/	-5	-6	/
CCCNc1nc2ccccc2n2c(C)nnc12	-4	-12	-2	-3	-1	73*	i
COCC(=O)N(C)C[C@H]1Oc2ncc(-c3cccc(OC)c3)cc2C(=O)N([C@@H](C)CO)C[C@H]1C	/	/	/	/	1	-5	/
COc1cc2cc(CN(CCc3cccc(C)c3)C(=S)NCCCN(C)C)c(=O)[nH]c2cc1OC	24	21	-3	10	/	51*	i
CN1C(=O)c2cc(NC(=O)c3cccs3)ccc2OC[C@@H]2O[C@@H](CC(=O)NCC3CC3)CC[C@H]21	/	/	/	/	-4	/	/
COc1cccc(/C=C2/Sc3ccc(C(=O)NCCCN4CCCC4)cc3NC2=O)c1	-5	25	-4	27	?	82*	i
CN(C)CCCNC(=O)C(=O)Nc1cc2c3c(c1)CC(=O)N3CCC2	12	6	3	1	-3	97*	i
COc1cc2nc(Nc3cccc(F)c3)nc(N)c2cc1OC	24	30	-6	25	36	61*	i
CCN1CCN(c2cc(C)c3cc(NC(=S)NCCCOC)ccc3n2)CC1	5	2	0	4	21	61*	i
CCN(CC)CCCN(C(=O)c1ccc(Br)cc1)c1nc(-c2ccc(OC)cc2)cs1	-10	32	-5	26	23	57*	i
CCCN1CCN(CCCNC(=O)CCn2nc(-c3ccccc3)ccc2=O)CC1	-8	10	-3	-2	-8	-23	/
C[C@H]1CN([C@@H](C)CO)S(=O)(=O)c2ccc(C#CCN(C)C)cc2O[C@@H]1CN(C)C(=O)CN(C)C	/	/	/	/	-6	4	/
CN(C)Cc1c(OC(=O)c2ccc(N)cc2)ccc2ccccc12	/	/	/	/	-3	59*	i
C[C@@H](NC(=O)C[C@@H]1CC[C@@H]2[C@H](COC[C@H](O)CN2C)O1)c1ccccc1	/	/	/	/	-1	-11	/
COc1cc2cc(-c3ccc(OC)c(OC)c3C)nc(N)c2cc1OC	23	/	-4	16	45	61*	i
CC(=O)N1[C@@H]2c3ccc(-c4ccccc4)c(=O)n3C[C@@H]2[C@@H](CO)[C@@H]1C(=O)NC1CCC1	/	/	/	/	5	0	/
CNC12CCc3cc(OC)c(OC)c(c31)-c1cc3c(cc1C2)OCO3 (stereo not given)	/	/	/	/	/	54*	i
Cc1cc(C(=O)OC(C)C(=O)NC2CCCCC2C)c2ccccc2n1 (stereo not given)	/	/	/	/	-4	51*	i
